Experimental data reported in PubChem BioAssay AID588405 (Sanford-Burnham Center for Chemical Genomics, 2011).
Out of some 360,000 compounds screened, about 6,200 (1.7%) were called active. Shown is part of a subset that was picked to be rich in actives. Unmarked numbers belong to inactive results.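 Rule for the calls: active = inhibition of at least 50% at 20 µM; inactive = the rest.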

Test: Peg3 promoter-driven luciferase inhibitors, primary screen, cell-based, HeLa, luciferase luminescence (AID 588405)
Details: HeLa PEG-Prom luciferase reporter, overnight, at 20 µM, stronger effect = higher value

| SMILES | inhibition |
| --- | --- |
| Cc1ccc(-c2nc3ccccc3[nH]2)cc1NC(=O)c1sc2ccccc2c1Cl | 50.7% (active) |
| CC(C)C(C)NC(=O)COc1nc2ccccc2nc1N(C)C1CCCCC1 (stereo unspecified) | 2.14% |
| CC1(C)C2CCC1(C)C(OC(=O)c1ccc(O)cc1)C2 (stereo unspecified) | -14.1% |
| O=C(COC(=O)c1ccc(O)cc1O)NC(=O)c1ccccc1 | 19.7% |
| c1cc(-c2ccc3[nH]ccc3c2)n2ccnc2c1 | -57.5% |
| CCN1/C(=C\c2ccc3ccccc3[n+]2CC)Sc2cc(C)ccc21 | 95.8% (active) |
| COc1ccc(CCNC(=O)c2ccc(CS(=O)(=O)c3ccc(Br)cc3)o2)cc1OC | 32.6% |
| O=C1/C(=C\c2ccc([N+](=O)[O-])cc2)CS(=O)(=O)C/C1=C/c1ccc([N+](=O)[O-])cc1 | 100% (active) |
| O=C(Nc1ccc(F)cc1)c1ccc(S(=O)(=O)NCc2cccnc2)cc1 | -20.7% |
| COc1ccc(-c2oc3ncn(Cc4ccco4)c(=N)c3c2-c2ccc(OC)cc2)cc1 | 9.27% |
| Cc1ccc(-c2cnc(C(O)c3cccc(C)c3C)[nH]2)cc1 (stereo unspecified) | -14.4% |
| CCCCOc1ccc(N(CC(=O)NC(C)C)C(=O)CCC(=O)Nc2ccccn2)cc1 | -4.29% |
| COc1ccccc1CNC(=O)c1cc(-c2cc(F)ccc2OC)n[nH]1 | 0.22% |
| CC(C)(C)CC(=O)Nc1nnc(SCC(=O)NCc2cccs2)s1 | 9.91% |
| O=C(NCC12CC3CC(C1)CC(CNC(=O)N1CCCC1)(C3)C2)N1CCCC1 | 18.2% |
| Nc1cccc(-c2cncc(N3CCN(Cc4ccccn4)CC3)n2)c1 | -8.35% |
| CCOC(=O)C(C(=O)OCC)C(C#N)c1ccccc1 (stereo unspecified) | 1.45% |
| OC(c1ccc(Cl)c(F)c1)c1ncc(-c2ccccc2Cl)[nH]1 (stereo unspecified) | 17.5% |
| O=C(Nc1cccc(NC(=O)c2ccccc2[N+](=O)[O-])c1)c1ccccc1Cl | -9.06% |

| SMILES | inhibition |
| --- | --- |
| O=C(CNC(c1ccccc1)c1ccccc1)Nc1ccc(F)cc1 | 6.17% |
| Cc1cc(C)nc(S/C=C/C(=O)c2ccccc2)n1 | 109% (active) |
| CCOC(=O)c1c(NC(=O)CCl)sc(C(=O)N(CC)CC)c1C | 67.2% (active) |
| CSc1ccc(CN2CCC2(C)C(=O)Nc2ccc(C)c(O)c2)cc1 (stereo unspecified) | -4.73% |
| COC(=O)c1ccc2nc(-c3ccc(OC)c(OC)c3)c(Cc3ccccc3)n2c1 | -21.6% |
| CCCNC(=O)c1cc(C2CCCCN2S(=O)(=O)c2ccc(C#N)cc2)on1 (stereo unspecified) | -6.28% |
| COc1ccc(-c2nnc3n2CCCCC3)cc1 | 11.4% |
| CN(Cc1ccccc1F)C(=O)C(Cc1ccccc1)NC(=O)c1ccccc1 (stereo unspecified) | 53.2% (active) |
| CC1(C(=O)NS(=O)(=O)c2cccc(F)c2)CCN1C(=O)Cc1ccc(Cl)cc1Cl (stereo unspecified) | -4.9% |
| O=C(O)C#Cc1cccc2ccccc12 | 12.5% |
| Cc1nnc(NC(=O)C(c2ccccc2)c2ccccc2)s1 | -0.94% |
| O=C(NCCN1CCOCC1)c1ccc(/C=C2\Sc3ccccc3N(Cc3ccc(F)cc3)C2=O)cc1 | 66.6% (active) |
| NC(=O)CSc1nnc(NC(=O)c2ccc(Br)o2)s1 | -5.94% |
| O=S1(=O)CCN(C2CCCCCCCCCCC2)CC1 | 0.61% |
| CC(C)OCCCNC(=O)CN1C(=O)/C(=C/c2ccccc2F)Oc2ccccc21 | 4.52% |
| CCN1CCN(CCNC(=O)c2ccc3c(c2)NC(=O)/C(=C\c2cccc(Cl)c2)S3)CC1 | 99.5% (active) |
| O=C(Nc1ccc2c(c1)OCCO2)C(C1CC1)N1CCC(Cc2ccccc2)CC1 (stereo unspecified) | -10.2% |
| CCOc1cc(N2CCOCC2)c(OCC)cc1NC(=O)c1ccc(C)s1 | -88.6% |
| Cc1cc2c(cc1C)N1C(=O)c3cc4ccccc4cc3NC(=O)C1C(=O)N2 (stereo unspecified) | 9.54% |

| SMILES | inhibition |
| --- | --- |
| Cc1ccc(C)c(OCCC(=O)Nc2cccc(S(=O)(=O)N3CCCC3)c2)c1 | 21.3% |
| Cc1cc(C)cc(Oc2nc3c(C)cccn3c(=O)c2/C=C(\C#N)C(=O)NC2CCS(=O)(=O)C2)c1 (stereo unspecified) | 61.6% (active) |
| CC(C)[C@H](NC(=O)N1CC(=O)Nc2ccccc21)C(=O)N[C@@H](Cc1c[nH]c2ccccc12)C(=O)O | 14.7% |
| N#CCSc1nc(-c2ccccc2)nc2ccc(F)cc12 | 16.9% |
| Cc1ccc(S(=O)(=O)NCC(=O)NNC(=O)c2ccc(Br)cc2)cc1C | 4.68% |
| CCOC1=C2[C@H]([C@H]3C(=O)N(c4ccccc4)C(=O)[C@H]3C1)[C@@H](c1ccccc1)N(S(=O)(=O)c1ccc(C)cc1)[C@H]2c1ccccc1 | 16.4% |
| CCCS(=O)(=O)NC(=O)C1(C)CCCN(C(=O)c2cc(C)on2)C1 (stereo unspecified) | 9.06% |
| CC1(C)Cc2nc3sc4c(SCC(=O)NC(c5ccccc5)c5ccccc5)ncnc4c3cc2CO1 | -23% |
| O=CNc1cc(-c2ccc(C(=O)N3CCOCC3)cc2)cn2c(-c3ccc(F)cc3)cnc12 | 38.7% |
| CCN1CCN(CCNC(=O)c2ccc(/C=C3/Sc4ccccc4N(Cc4cccc(C)c4)C3=O)cc2)CC1 | 103% (active) |
| C/C(CC1CC(C)(C)OC1=O)=N/Nc1nc(-c2ccccc2)cs1 (stereo unspecified) | -108% |
| CC(C)NC(=O)C1(C)CCCCN1Cc1cccc(C(F)(F)F)c1 (stereo unspecified) | -13.2% |
| CC1(C(=O)Nc2cccc(Oc3ccccc3)c2)CCN1Cc1ccccc1Cl (stereo unspecified) | 18.7% |
| CCc1nc2ccc(C(=O)Nc3cccc(OC)c3)cn2c1N(CCC(C)C)CCN(C)C | -15.1% |
| CN(C)CCCNC(=O)/C=C/c1ccc(OCc2c(F)cccc2Cl)cc1 | 70.2% (active) |
| Cc1cc(Br)ccc1NC(=O)c1sc2ncn(CC(=O)N3CCN(c4ccccn4)CC3)c(=O)c2c1C | 1.76% |
| CCCNC(=O)C1(C)CCN1C(=O)C1(c2ccccc2)CC1 (stereo unspecified) | 8.72% |
| Cc1cc(Br)ccc1NC(=O)CCCOc1cc(=O)n(C)c2ccccc12 | -16.6% |
